Data taken from the supplement of paper PMC12350171.
Where a name gives a salt, the structure may show the parent alone. Unmarked numbers belong to inactive results.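 The calls were made as follows: active = AUC significantly below DMSO controls by Student t-fit with adjusted P under 0.01; inactive = not significantly reduced.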

Tested on: Haemophilus parainfluenzae
Assay: growth AUC normalised to DMSO control (fraction of control); higher = less growth inhibition, active = hit call of the paper
Conditions: 20 µM
In short: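 After two anaerobic passages, pathogens were added at a starting OD578 of 0.01 to pre-reduced mGAM plates holding compound at 20 μM with 1% DMSO; hemin and NAD were supplemented for Haemophilus parainfluenzae. Sealed with breathable membranes, plates were read at OD578 hourly for 24 h, in three biological replicates. The trapezoidal rule, applied up to the exponential-to-stationary transition, gave the growth-curve AUC, which was normalised to DMSO controls on the same plate.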

| Compound | growth AUC normalised to DMSO control |
| --- | --- |
| C#C[C@]1(O)CC[C@H]2[C@@H]3CCC4=CC(=O)CC[C@@H]4[C@H]3CC[C@@]21C [Norethindrone] | 0.989 |
| Cc1ccnc(NS(=O)(=O)c2ccc(N)cc2)n1 [Sulfamerazine] | 0.994 |
| O=C(c1ccc(OCCN2CCCCC2)cc1)c1c(-c2ccc(O)cc2)sc2cc(O)ccc12 [Raloxifene hydrochloride] | 0.974 |
| CC(C)(C)NC[C@H](O)COc1nsnc1N1CCOCC1 [Timolol maleate salt] | 1.02 |
| Nc1ccn([C@@H]2CS[C@H](CO)O2)c(=O)n1 [Lamivudine] | 0.999 |
| C[C@]12C=CC(=O)C=C1CC[C@@H]1[C@@H]2[C@@H](O)C[C@@]2(C)[C@H]1CC[C@]2(O)C(=O)CO [Prednisolone] | 0.935 |
| CNCCCN1c2ccccc2CCc2ccccc21 [Desipramine hydrochloride] | 0.979 |
| NC[C@@H]1O[C@H](O[C@H]2[C@@H](O)[C@H](O[C@@H]3[C@@H](O)[C@H](N)C[C@H](N)[C@H]3O[C@H]3O[C@H](CN)[C@@H](O)[C@H](O)[C@H]3N)O[C@@H]2CO)[C@H](N)[C@@H](O)[C@@H]1O [Neomycin sulfate] | 0.923 |
| N=C(N)c1ccc(OCCCCCOc2ccc(C(=N)N)cc2)cc1 [Pentamidine isethionate] | 0.946 |
| CCCCCCCCCCCCCCCC[N+](C)(C)CCN(Cc1ccc(OC)cc1)c1ncccn1 [Thonzonium bromide] | 0.978 |
| COc1ccc2[nH]c([S+]([O-])Cc3ncc(C)c(OC)c3C)nc2n1 (centres undefined) [Tenatoprazole] | 0.978 |
| Cc1cc(/C=C/c2ccc3cc(N(C)C)ccc3[n+]2C)c(C)n1-c1ccccc1 [Pyrvinium pamoate] | 1.06 |
| CC[C@]12CCCN3CCc4c(n(c5ccccc45)[C@@](O)(C(=O)OC)C1)[C@@H]32 [Vincamine] | 0.98 |
| O=C(O)CNC(=O)C(CS)Cc1ccccc1 (centres undefined) [Thiorphan] | 0.891 |
| c1ccc2c(c1)CCCC2C1=NCCN1 (centres undefined) [Tetrahydrozoline hydrochloride] | 0.986 |
| Nc1ccc(/N=N/c2ccccc2)c(N)n1 [Phenazopyridine hydrochloride] | 0.922 |
| CC1(C)O[C@@H]2C[C@H]3[C@@H]4C[C@H](F)C5=CC(=O)C=C[C@]5(C)[C@@]4(F)[C@@H](O)C[C@]3(C)[C@]2(C(=O)CO)O1 [Fluocinolone acetonide] | 0.995 |

| Compound | growth AUC normalised to DMSO control |
| --- | --- |
| COc1ccccc1OCC(O)CN1CCN(CC(=O)Nc2c(C)cccc2C)CC1 (centres undefined) [Ranolazine] | 1.03 |
| CCCCCCC[N+](CC)(CC)CCCCc1ccc(Cl)cc1 [Clofilium tosylate] | 1.01 |
| CCCCC[C@H](O)/C=C/[C@H]1[C@H](O)CC(=O)[C@@H]1CCCCCCC(=O)O [Alprostadil] | 0.903 |
| CCCC1O[C@@H]2C[C@H]3[C@@H]4CCC5=CC(=O)C=C[C@]5(C)[C@H]4[C@@H](O)C[C@]3(C)[C@]2(C(=O)CO)O1 (some centres undefined) [Budesonide] | 0.964 |
| COc1ccc(NS(=O)(=O)c2ccc(N)cc2)nn1 [Sulfamethoxypyridazine] | 1.04 |
| Cc1ccc(S(=O)(=O)NC(=O)NN2CC3CCCC3C2)cc1 (centres undefined) [Gliclazide] | 0.996 |
| Clc1ccc(C(Cn2ccnc2)OCc2c(Cl)cccc2Cl)c(Cl)c1 (centres undefined) [Isoconazole] | 0.972 |
| Clc1ccc(COC(Cn2ccnc2)c2ccc(Cl)cc2Cl)cc1 (centres undefined) [Econazole nitrate] | 1.09 |
| CC(C)(C)NC[C@@H](O)COc1cccc2c1CCCC2=O [(+) Levobunolol hydrochloride] | 0.973 |
| CN[C@@H]1[C@@H](O)[C@@H](O[C@@H]2[C@@H](O)[C@H](O[C@H]3OC(CN)=CC[C@H]3N)[C@@H](N)C[C@H]2N)OC[C@]1(C)O [Sisomicin sulfate] | 0.864 |
| CC(=O)c1ccc(S(=O)(=O)NC(=O)NC2CCCCC2)cc1 [Acetohexamide] | 0.971 |
| O=C(Cn1ccnc1[N+](=O)[O-])NCCO [Etanidazole] | 0.929 |
| C#C[C@]1(O)CC[C@H]2[C@@H]3CCC4=CC(=O)CC[C@@H]4[C@H]3CC[C@@]21CC [(D-) Norgestrel] | 0.969 |
| CN(N=O)C(=O)N[C@H]1C(O)O[C@H](CO)[C@@H](O)[C@@H]1O (mixture of isomers) [Streptozotocin] | 0.172 (active) |
| NS(=O)(=O)c1cc2c(cc1Cl)NC(CC1CCCC1)NS2(=O)=O (centres undefined) [Cyclopenthiazide] | 0.982 |
| Nc1ccc(C(=O)NCC(=O)O)cc1 [Aminohippuric acid] | 1 |
| Oc1c(Cl)cc(Cl)c(Cl)c1Cc1c(O)c(Cl)cc(Cl)c1Cl [Hexachlorophene] | 0.0305 (active) |
